Assay results published in PubChem BioAssay (Tox21).
Where “and” joins values, the source holds several entries; their conditions need not be identical. Identical values can stand only once. Records with an inconclusive call do not appear. Where a call stands in place of a potency, no number is given. Some structures have more than one record in an assay (separate samples or runs), and their calls can disagree. Calls of active or inactive are those of the source. Unless noted, the call rests on the fitted dose curve; in most records, active means well fitted curve in the direction sought with a large enough effect in the repeat runs; inconclusive means weak or mixed curves; inactive means no such curve, though single readings can be large; an effect the other way counts as inactive or inconclusive.

Experiments:
[1] = qHTS assay to identify small molecule agonists of the peroxisome proliferator-activated receptor delta (PPARd) signaling pathway - cell viability counter screen (AID 743211); further: nearly all actives have a fitted effect of over 55% in size; further: potency means the concentration at half of the fitted maximal effect
Procedure, shortened: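 PPARd-bla HEK293H cells (3000/well) were pre-incubated 5 h at 37 C, then exposed to compound for 17 h at 37 C. After 2 h with LiveBLAzer substrate, CellTiter-Glo was added to the same wells; luminescence read after 30 min at room temperature.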

[2] = molecular target: Peroxisome proliferator-activated receptor delta (Homo sapiens) (UniProt Q03181); experiment: qHTS assay to identify small molecule agonists of the peroxisome proliferator-activated receptor delta (PPARd) signaling pathway (AID 743212; calls by dose curve)
Sequence of Peroxisome proliferator-activated receptor delta (Homo sapiens) (Q03181 whole entry, looked up): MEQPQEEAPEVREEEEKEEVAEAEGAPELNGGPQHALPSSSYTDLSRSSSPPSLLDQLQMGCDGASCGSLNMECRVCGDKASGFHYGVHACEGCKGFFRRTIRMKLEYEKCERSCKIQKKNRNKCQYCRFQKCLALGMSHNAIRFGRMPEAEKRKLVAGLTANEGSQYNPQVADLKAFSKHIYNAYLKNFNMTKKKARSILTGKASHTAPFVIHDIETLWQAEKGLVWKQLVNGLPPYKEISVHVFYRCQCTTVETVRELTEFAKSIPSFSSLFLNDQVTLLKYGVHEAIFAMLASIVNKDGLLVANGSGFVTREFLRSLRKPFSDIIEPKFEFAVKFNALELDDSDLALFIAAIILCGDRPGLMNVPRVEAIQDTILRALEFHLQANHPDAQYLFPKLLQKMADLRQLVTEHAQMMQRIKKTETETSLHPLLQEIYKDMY
Procedure, shortened: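 Read-out: beta-lactamase FRET fluorescence after 2 h room-temperature incubation with LiveBLAzer B/G substrate. Cells were HEK293H carrying a UAS-bla reporter for PPARd, treated at 37 C with DMSO-dissolved compounds.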

[3] = qHTS assay to identify small molecule antagonists of the peroxisome proliferator-activated receptor delta (PPARd) signaling pathway - cell viability counter screen (AID 743213); further: nearly all actives have a fitted effect of over 50% in size; further: potency means the concentration at half of the fitted maximal effect
Procedure, shortened: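 HEK293H PPARd UAS-bla cells, 5 h pre-incubation, compound + L165041 300 nM final, 17 h 37 C; B/G FRET substrate 2 h RT; then CellTiter-Glo 30 min RT, luminescence.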

[4] = molecular target: Peroxisome proliferator-activated receptor delta (Homo sapiens) (UniProt Q03181); experiment: qHTS assay to identify small molecule antagonists of the peroxisome proliferator-activated receptor delta (PPARd) signaling pathway (AID 743215; active means well fitted inhibition curve with a large enough effect in the signal ratio in the repeat runs, not every such curve was filed as active; the % refers to the signal ratio;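 further: cells stimulated with agonist L165041 at 300 nM final during compound exposure; series mostly up to about 62 µM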)
Procedure, shortened: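 Here, a reporter line (HEK293H, beta-lactamase under a UAS) measures PPARd signaling. Compounds are tested against agonist L165041 at 300 nM final concentration over 17 h at 37 C, with fluorescence read after substrate.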

[5] = qHTS assay to identify small molecule agonists of the farnesoid-X-receptor (FXR) signaling pathway - cell viability counter screen (AID 743218); further: nearly all actives have a fitted effect of over 45% in size; further: potency means the concentration at half of the fitted maximal effect
Procedure, shortened: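 Quantitative HTS counter screen measuring ATP-based viability via CellTiter-Glo luminescence in HEK 293T cells carrying a UAS-driven beta-lactamase reporter, after 16 h compound exposure at 37 C.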

[6] = qHTS assay to identify small molecule antagonists of the farnesoid-X-receptor (FXR) signaling pathway - cell viability counter screen (AID 743221; active means well fitted cell-killing curve with a large enough effect in the repeat runs, not every such curve was filed as active; further: nearly all actives have a fitted effect of over 50% in size; further: potency means the concentration at half of the fitted maximal effect)
Procedure, shortened: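 GeneBLAzer FXR-UAS-bla HEK 293T cells, compound plus chenodeoxycholic acid (50 uM final), 16 h at 37 C. CellTiter-Glo added to the same wells after the beta-lactamase read; luminescence read after 30 min at room temperature as viability.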

[7] = molecular target: Bile acid receptor (Homo sapiens) (UniProt Q96RI1); experiment: qHTS assay to identify small molecule antagonists of the farnesoid-X-receptor (FXR) signaling pathway (AID 743217; active means well fitted inhibition curve with a large enough effect in the signal ratio in the repeat runs, not every such curve was filed as active; the % refers to the signal ratio)
Sequence of Bile acid receptor (Homo sapiens) (Q96RI1 whole entry, looked up): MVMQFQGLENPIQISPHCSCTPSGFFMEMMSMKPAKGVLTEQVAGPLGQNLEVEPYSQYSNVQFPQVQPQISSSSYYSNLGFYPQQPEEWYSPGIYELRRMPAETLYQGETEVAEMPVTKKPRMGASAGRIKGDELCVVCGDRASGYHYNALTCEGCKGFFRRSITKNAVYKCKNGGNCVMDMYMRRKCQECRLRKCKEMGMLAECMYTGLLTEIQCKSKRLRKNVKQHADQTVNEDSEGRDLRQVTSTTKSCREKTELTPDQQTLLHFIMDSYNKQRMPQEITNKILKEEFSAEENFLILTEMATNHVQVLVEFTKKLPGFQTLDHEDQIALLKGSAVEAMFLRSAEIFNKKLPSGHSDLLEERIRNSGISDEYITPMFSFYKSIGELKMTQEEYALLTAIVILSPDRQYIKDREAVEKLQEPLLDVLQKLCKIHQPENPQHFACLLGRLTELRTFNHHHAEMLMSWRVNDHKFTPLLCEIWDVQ
Procedure, shortened: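 Test compounds are pin-transferred onto FXR-bla HEK 293T cells, then chenodeoxycholic acid is added at 50 uM final. After 16 h at 37 °C, LiveBLAzer B/G substrate is applied for 2 h at room temperature and fluorescence read.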

[8] = molecular target: Bile acid receptor (Homo sapiens) (UniProt Q96RI1); experiment: qHTS assay to identify small molecule agonists of the farnesoid-X-receptor (FXR) signaling pathway (AID 743220; active means well fitted activation curve with a large enough effect in the signal ratio in the repeat runs, not every such curve was filed as active; the % refers to the signal ratio)
Procedure, shortened: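 FXR-UAS-bla HEK 293T cells carrying a UAS-driven beta-lactamase reporter were plated for 5 h at 37C/5% CO2, then exposed to DMSO-dissolved Tox21 10K compounds for 16 h at 37C. A LiveBLAzer B/G FRET substrate was loaded for 2 h at room temperature before fluorescence reading.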

[9] = molecular target: Vitamin D3 receptor (Homo sapiens) (UniProt P11473); experiment: qHTS assay to identify small molecule agonists of the vitamin D receptor (VDR) signaling pathway (AID 743222; calls by dose curve)
Sequence of Vitamin D3 receptor (Homo sapiens) (P11473 whole entry, looked up): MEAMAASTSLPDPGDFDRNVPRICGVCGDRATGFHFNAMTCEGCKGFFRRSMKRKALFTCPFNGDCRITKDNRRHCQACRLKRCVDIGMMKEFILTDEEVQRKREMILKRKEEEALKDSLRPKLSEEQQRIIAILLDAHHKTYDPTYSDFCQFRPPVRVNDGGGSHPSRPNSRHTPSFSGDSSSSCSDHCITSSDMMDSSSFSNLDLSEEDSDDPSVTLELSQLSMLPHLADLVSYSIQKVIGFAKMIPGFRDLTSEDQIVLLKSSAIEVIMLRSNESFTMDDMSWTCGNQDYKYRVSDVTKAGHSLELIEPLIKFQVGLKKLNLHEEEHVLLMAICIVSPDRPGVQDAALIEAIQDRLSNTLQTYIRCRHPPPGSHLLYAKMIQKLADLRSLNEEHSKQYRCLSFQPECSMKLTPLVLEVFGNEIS
Procedure, shortened: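 Tox21 cell reporter format: VDR-bla line, 16 h compound exposure in 5% CO2 at 37C, then fluorescence intensity after 2 h with LiveBLAzer B/G FRET substrate.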

[10] = molecular target: Vitamin D3 receptor (Homo sapiens) (UniProt P11473); experiment: qHTS assay to identify small molecule antagonists of the vitamin D receptor (VDR) signaling pathway (AID 743223; active means well fitted inhibition curve with a large enough effect in the signal ratio in the repeat runs, not every such curve was filed as active; the % refers to the signal ratio)
Procedure, shortened: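 VDR-bla cells were treated with compound plus 3 nM final 1alpha,25-dihydroxyvitamin D3 for 16 h at 37C. Beta-lactamase reporter read by B/G FRET substrate fluorescence after 2 h at room temperature. qHTS format.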

Row | SMILES | Potency [1] | Potency [2] | Potency [3] | Potency [4] | Potency [5] | Potency [6] | Potency [7] | outcome [8] | outcome [9] | outcome [10]
1 | CCC(=O)O[C@H]1CC[C@H]2[C@@H]3CCC4=CC(=O)CC[C@]4(C)[C@H]3CC[C@]12C | 49 µM (active) and inactive | inactive | inactive | inactive | 54.9 µM (active) and inactive | inactive |  |  |  | 
2 | O=[N+]([O-])c1ccc(O)c([N+](=O)[O-])c1 | inactive |  |  |  |  |  |  |  |  | 
3 | CC(C)(OOC(C)(C)c1ccccc1)c1ccccc1 | inactive | inactive | inactive | inactive |  | inactive | inactive | inactive | inactive | inactive
4 | Brc1ccc(Oc2cc(Br)c(Br)cc2Br)c(Br)c1 | 22 µM (active) | inactive | inactive | inactive | inactive | inactive |  | inactive | inactive | inactive
5 | O=P(Oc1ccccc1)(Oc1ccccc1)Oc1ccccc1 | 24.4 µM (active) | inactive | inactive | inactive | inactive | inactive |  | inactive | inactive | inactive
6 | CC(C)=CC1C(C(=O)OCc2coc(Cc3ccccc3)c2)C1(C)C (configuration not stated) | inactive | inactive | inactive | inactive | inactive | inactive | inactive | inactive | inactive | inactive
7 | O=[N+]([O-])c1cccc2ccccc12 | inactive | inactive | inactive | inactive | inactive | inactive |  |  |  | 
8 | Nc1c(Cl)cc([N+](=O)[O-])cc1Cl | inactive | inactive | inactive and 4.36 µM (active) | inactive | 2.75 µM (active) | inactive and 4.36 µM (active) | inactive | inactive | inactive | inactive
9 | NC(=S)Nc1ccccc1 | inactive | inactive | inactive | inactive | inactive | inactive | inactive | inactive | inactive | inactive
10 | Oc1cc(Cl)ccc1Oc1ccc(Cl)cc1Cl | 20 µM (active) and 15 µM (active) | inactive | 28 µM (active) and inactive | inactive | 42.1 µM (active) | 56.2 µM (active) |  |  | inactive | inactive
11 | COP(=S)(OC)Oc1ccc([N+](=O)[O-])cc1 | inactive | inactive | inactive | inactive |  | inactive | inactive | inactive | inactive | 
12 | c1nc[nH]n1 | inactive | inactive | inactive | inactive | inactive | inactive | inactive | inactive | inactive | inactive
13 | CN(C)C(=O)Nc1ccc(Cl)cc1 | inactive | inactive | inactive | inactive | inactive | inactive | inactive | inactive | inactive | inactive
14 | NCc1cccnc1 | inactive | inactive | inactive | inactive | inactive | inactive | inactive | inactive | inactive | inactive
15 | CCC(CC)Nc1c([N+](=O)[O-])cc(C)c(C)c1[N+](=O)[O-] | inactive | inactive | inactive | inactive | inactive | inactive | inactive | inactive | inactive | inactive
16 | CC(C)(C)c1ccccc1O | inactive | inactive | inactive | inactive | inactive | inactive |  |  | inactive | 
17 | CCN(N=O)C(N)=O | inactive | inactive | inactive | inactive | inactive | inactive | inactive | inactive | inactive | inactive
18 | Cc1cc(Cl)ccc1OCCCC(=O)O | inactive | inactive | inactive | inactive | inactive | inactive | inactive | inactive | inactive | inactive
19 | COP(=S)(OC)Oc1cc(Cl)c(Cl)cc1Cl | inactive | inactive | inactive | inactive | inactive | inactive |  |  |  | 
20 | C=C(C)C(=O)OCC1CO1 (configuration not stated) | inactive | inactive | inactive | inactive | inactive | inactive | inactive | inactive | inactive | inactive
21 | Nc1cccnc1 | inactive | inactive | inactive | inactive | inactive | inactive | inactive | inactive | inactive | 
22 | CC(C)C(=O)OCC(C)(C)C(OC(=O)C(C)C)C(C)C (configuration not stated) | inactive | inactive | inactive | inactive | inactive | inactive |  |  | inactive | inactive
23 | O=P(O)(O)CCCl | inactive | inactive | inactive | inactive | inactive | inactive | inactive | inactive | inactive | inactive
24 | C#C[C@]1(O)CC[C@H]2[C@@H]3CCC4=CC(=O)CC[C@]4(C)[C@H]3CC[C@@]21C | inactive | inactive | inactive | inactive | inactive | inactive | inactive | inactive |  | 
25 | C#CCOS(=O)OC1CCCCC1Oc1ccc(C(C)(C)C)cc1 (configuration not stated) | inactive and 24.5 µM (active) | inactive | inactive | inactive | inactive | inactive | inactive | inactive |  | 
